An excerpt weighted towards active compounds, which were near 4% of everything screened.
VHR inh abs: inhibitors of human VHR1 phosphatase (DUSP3) | P51452 | recombinant VHR phosphatase, pNPP absorbance | inhibition, % at 13.3 µM | hit rate 0.52% among 290,000; in the data active = inhibition above about 50%
Anthrax LF inh2: blocks Bacillus anthracis lethal factor protease. P15917. multiplex microsphere protease cleavage assay, LF. inhibition, % at 10 µM. hit rate 0.12% among 360,000. AID 588501
Target sequence (P15917 whole entry, looked up): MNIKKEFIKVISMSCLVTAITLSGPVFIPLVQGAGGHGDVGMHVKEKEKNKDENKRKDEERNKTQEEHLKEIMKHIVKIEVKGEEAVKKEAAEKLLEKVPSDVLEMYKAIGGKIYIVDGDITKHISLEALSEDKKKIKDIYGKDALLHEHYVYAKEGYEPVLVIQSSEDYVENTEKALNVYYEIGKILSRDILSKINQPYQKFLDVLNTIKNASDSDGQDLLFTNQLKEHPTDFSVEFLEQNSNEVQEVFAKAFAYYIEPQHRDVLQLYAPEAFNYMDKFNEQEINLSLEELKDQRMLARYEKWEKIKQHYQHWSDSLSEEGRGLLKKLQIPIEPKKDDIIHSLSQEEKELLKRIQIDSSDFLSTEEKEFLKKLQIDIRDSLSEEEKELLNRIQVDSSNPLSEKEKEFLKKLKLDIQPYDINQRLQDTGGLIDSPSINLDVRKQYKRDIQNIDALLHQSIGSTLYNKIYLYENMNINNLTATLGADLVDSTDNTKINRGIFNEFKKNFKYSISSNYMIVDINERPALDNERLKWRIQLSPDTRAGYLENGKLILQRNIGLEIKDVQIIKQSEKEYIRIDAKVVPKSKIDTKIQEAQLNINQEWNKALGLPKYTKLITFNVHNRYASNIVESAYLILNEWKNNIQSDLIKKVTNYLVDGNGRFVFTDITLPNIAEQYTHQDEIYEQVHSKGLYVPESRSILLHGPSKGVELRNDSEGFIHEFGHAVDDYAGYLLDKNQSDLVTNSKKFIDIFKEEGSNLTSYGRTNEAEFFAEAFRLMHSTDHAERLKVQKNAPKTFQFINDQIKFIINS
BoNT-A LC inh2: blocks Botulinum neurotoxin A light chain protease | multiplex microsphere protease substrate cleavage, flow cytometry | AID 588499 | hit rate 0.17% among 360,000 | inhibition, % at 10 µM
Bead autofluor: flagged as autofluorescent in microsphere protease counterscreen; compound autofluorescence counterscreen, microsphere flow cytometry; stronger effect = higher value; fluorescence intensity (no concentration beside the values); hit rate 3.1% among 360,000; AID 624483; in the data active = fluorescence intensity above about 16000; inconclusive = no clear call, values can overlap the other calls
BoNT F protease: blocks Botulinum neurotoxin F light chain protease; inhibition, % at 10 µM; hit rate 0.22% among 360,000; Multiplex microsphere protease cleavage assay, flow cytometry; AID 588497; in the data active = inhibition above about 35%, passing the limit was not always enough; inconclusive = no clear call, values can overlap the other calls
MazF activator: activators of E. coli MazEF toxin-antitoxin RNase; P0AE70; FAM/BHQ RNA-DNA oligo cleavage fluorescence, 5 h; activation, % at 20 µM; hit rate 0.32% among 350,000; AID 504720; in the data active = activation above about 50%
Large screens that a line does not name were inactive. Rule as the data show it, unless noted: active = inhibition above about 30%; inconclusive = no clear call, values can overlap the other calls; inactive = below that.

CC(=O)c1cc(NC(=O)c2cccc(C(F)(F)F)c2)c(=O)oc1/C=C/N(C)C	BoNT-A LC inh2 inconclusive, Bead autofluor 23755, MazF activator 180.0
Cn1sc(NC(=O)c2cccc(Cl)c2)nc1=O	Bead autofluor 22807
COc1ccc2c(c1)c1nc3ccccc3nc1n2Cc1ccc(OC)c(OC)c1	MazF activator 116
Cc1ccc(-n2sc3ccccc3c2=O)cc1S(=O)(=O)N1CCCCC1	BoNT-A LC inh2 32.5
COc1ccc(CCNC(=O)N[C@@H](Cc2ccccc2)C(=O)O)cc1	none
COc1ccc(C(=O)Nn2c(C3CCC3)nc3ccccc3c2=O)c(OC)c1	Bead autofluor 18494
Cc1nn(-c2ccccc2)c(OC(=O)c2cccs2)c1S(=O)(=O)c1ccccc1	none
COc1ccc(-c2noc(-c3cccs3)n2)cc1OC	none
CC1(C(=O)NC2CCCCCCC2)CC1(Cl)Cl (centres undefined)	Bead autofluor 17224
Cc1ccc(S(=O)(=O)NCc2ccc(C(=O)N3CCN(c4ccccc4)CC3)cc2)cc1	VHR inh abs 53
Cc1c(NC(=O)C(C)OC(=O)CCc2ccccc2)c(=O)n(-c2ccccc2)n1C (centres undefined)	none
CCN(CC)CCCN1C(=O)C(O)=C(C(=O)c2sc(C)nc2C)C1c1ccco1 (centres undefined)	Bead autofluor 19534
Cn1nnnc1SCc1c(F)cccc1F	Bead autofluor 21178
NC(=O)c1ccsc1NC(=O)C1CCCN1S(=O)(=O)c1ccc(Cl)cc1 (centres undefined)	Bead autofluor 20384
CC1=CC(C)(C)N(C(=O)CSc2nnc(C)s2)c2ccc(C)cc21	none
COc1ccnc2c1c(=O)n(Cc1c(F)cccc1Cl)c(=O)n2C	VHR inh abs 50
CC(C)NC(=O)COC(=O)c1ccccc1C(=O)c1ccccc1	none
O=C(CSc1nnc(-c2cnccn2)n1Cc1ccco1)c1ccc2ccccc2c1	BoNT-A LC inh2 inconclusive, Bead autofluor 21448
Cc1cc(C)c(NC(=O)/C(C#N)=C/c2ccc(OCc3ccc(F)cc3)cc2)c(C)c1	none
CC(C)CN(C(=O)C1CCCCC1)C1CCS(=O)(=O)C1 (centres undefined)	none (no result: VHR inh abs, Anthrax LF inh2, BoNT-A LC inh2, Bead autofluor, BoNT F protease)
O=C(C[n+]1cc(Br)cc2ccccc21)c1ccccc1	Anthrax LF inh2 46, BoNT-A LC inh2 100
COCc1nnc(NC(=O)CSc2ccc(C)cc2)s1	none
O=C(COc1ccc(Br)cc1)N/N=C1/SCC(=O)N1Cc1ccccc1	none
O=C(CN(Cc1ccccc1)C(=O)c1cccc([N+](=O)[O-])c1)Nc1c(Cl)cc(Cl)cc1Cl	none
CC1CCN(C(=O)c2ccccc2NC(=O)Nc2ccccc2)CC1	none
CC1(Cc2ccccc2C#N)C(=O)Nc2ccc(OC(F)(F)F)cc21 (centres undefined)	none (no result: VHR inh abs, MazF activator)
Cc1cccc(OCc2nnc(N)s2)c1	BoNT-A LC inh2 inconclusive, Bead autofluor 24413
CCOC(=O)c1cc(-c2ccc(C)cc2)n(CCC(=O)NCCN(C)C)c1C	Bead autofluor 22889
Cc1cc(N2CCCCCC2)nc2ccc(F)cc12	Bead autofluor 19022 (no result: VHR inh abs)
COc1cc(CNCCc2c[nH]c3ccccc23)cc(OC)c1OC	none (no result: VHR inh abs)
CCCCn1c(O)c(C(CC)=NCCCN(C)C)c(=O)[nH]c1=O	Bead autofluor 16159
CCc1ccccc1NC(=O)C1COc2ccccc2O1 (centres undefined)	BoNT F protease inconclusive
CCSc1ccc([C@@H]2[C@H]3C(=O)N(CC)C(=O)[C@H]3[C@]3(C(=O)OC)CCCCN23)cc1	Bead autofluor 21568 (no result: VHR inh abs)
O=C(CC1NCCNC1=O)Nc1ccc2c(c1)OCO2 (centres undefined)	Bead autofluor 22917
O=[N+]([O-])c1cccnc1N1CCOCC1	BoNT-A LC inh2 inconclusive, Bead autofluor 19529
CCCCn1c(SCC(=O)Nc2cc(C)on2)nc2ccsc2c1=O	none
C/C(=N/NC(=O)c1ccoc1C)c1cccc(NC(=O)C(F)(F)F)c1	none
CC(C(=O)N1CCc2ccccc2C1)N(c1ccccc1)S(C)(=O)=O (centres undefined)	none
O=C1/C(=C\c2cc(Cl)c(O)c(Cl)c2)SC(=S)N1Cc1ccccc1	Bead autofluor 17886
CCc1ccc(C(=O)OCC(=O)N(CC)c2c(N)n(Cc3ccccc3)c(=O)[nH]c2=O)cc1	none (no result: VHR inh abs)
CCCCNC(=O)[C@@H]1CSC2c3ccccc3C(=O)N21 (some centres undefined)	none
Cc1cc(C)cc(NC(=O)Nc2ccc(N3CCCCC3)cc2)c1	none (no result: Anthrax LF inh2, BoNT-A LC inh2, Bead autofluor, BoNT F protease)
CCCc1ccc(O)c(N=Cc2cc(Br)cc(OCC)c2O)c1	none
CC1CCC(C(C)C)C(OC(=O)COC(=O)c2ccc(N)cc2)C1 (centres undefined)	none
CCc1c(C)nc2ncnn2c1N1CCC(C(=O)N2CCN(c3ccc(F)cc3)CC2)CC1	BoNT-A LC inh2 inconclusive, Bead autofluor 24650
O=C(NC1CC2CCCC(C1)N2Cc1ccccc1)c1cccc(F)c1 (centres undefined)	VHR inh abs 55.7, BoNT F protease inconclusive
COc1ccc(C)cc1NC(=O)CSc1ccc(-c2sc(C)nc2C)nn1	none
CN(C)CCN(C)Cc1c2ccccc2c(CN(C)CCN(C)C)c2ccccc12	BoNT-A LC inh2 33 (no result: VHR inh abs)
COc1ccc(CCN(C)C(=S)NC(=O)c2ccc(F)cc2Cl)cc1OC	none
CN(Cc1ccccc1)C(=O)CCS(=O)(=O)c1ccc2c(c1)oc(=O)n2C	none
CN(C)c1ccc(P(=O)(OCc2ccccc2)C(O)c2cccnc2)cc1 (centres undefined)	Bead autofluor 20409
Fc1ccc(N2CCN(c3ccc4c(C(F)(F)F)cc(C(F)(F)F)nc4n3)CC2)cc1	Bead autofluor 21176
COc1ccc(CC(=O)Nc2ccccc2C(C)=O)cc1S(=O)(=O)N1CCOCC1	none (no result: VHR inh abs, Anthrax LF inh2, BoNT-A LC inh2, Bead autofluor, BoNT F protease)
CCOC(=O)N1CCN(S(=O)(=O)c2ccc(C)c(C)c2)CC1	BoNT-A LC inh2 inconclusive, Bead autofluor 23015
COc1cc(N2CCCC2)c(OC)cc1/C=C(/C#N)c1ccc(Br)cc1	Bead autofluor 20296
CCOC(=O)c1nc(C)n(-c2cc(Cl)ccc2Cl)n1	Bead autofluor 19905
O=c1cc(/C=C/c2ccccc2)oc2ccccc12	BoNT-A LC inh2 inconclusive, Bead autofluor 22100
COCCn1c(SCC(=O)Nc2ccc(S(N)(=O)=O)cc2)nc2ccccc21	none
COC(=O)Cc1c(C)c2ccc(OCc3nn[nH]n3)c(C)c2oc1=O	Bead autofluor 21317
CCOC(=O)CSc1nc2ccccc2c(=O)n1-c1ccc(C(=O)NCCOC)cc1	Bead autofluor 21747
C(=N\n1cnnc1)/c1cccc(Oc2ccccc2)c1	Bead autofluor 22913
CCN(CC)CCCNC(=O)Cn1nc(-c2ccccc2)ccc1=O	Bead autofluor 20162
Fc1ccc(-[n+]2nc(Nc3ccccc3)sc2-c2c3ccccc3cc3ccccc23)cc1	none
CCOc1ccc(/C=C(\C#N)C(=O)NC2CC2)c(OCC)c1	none (no result: VHR inh abs)
CCc1ccc([C@@H]2C[C@H]3CN(Cc4ccccc4OC)C(=O)[C@]34CCCN24)cc1	Bead autofluor 24775

Source: PubChem
